Over roughly 33,000 sequences, “E-score (-0.5 to 0.5)” has its median near -0.041; the highest 2% begin near 0.37. The full list was thinned out, with the highest values kept by preference.
These sequences were tested against T1, Ecm22 (UniProt Q05958) (assay: PBM E-score (8-mer binding enrichment) (E-score (-0.5 to 0.5)); higher = stronger / more preferred TF binding). Conditions: protein concentration: 200 nM; construct: GST-full length.
T1 sequence: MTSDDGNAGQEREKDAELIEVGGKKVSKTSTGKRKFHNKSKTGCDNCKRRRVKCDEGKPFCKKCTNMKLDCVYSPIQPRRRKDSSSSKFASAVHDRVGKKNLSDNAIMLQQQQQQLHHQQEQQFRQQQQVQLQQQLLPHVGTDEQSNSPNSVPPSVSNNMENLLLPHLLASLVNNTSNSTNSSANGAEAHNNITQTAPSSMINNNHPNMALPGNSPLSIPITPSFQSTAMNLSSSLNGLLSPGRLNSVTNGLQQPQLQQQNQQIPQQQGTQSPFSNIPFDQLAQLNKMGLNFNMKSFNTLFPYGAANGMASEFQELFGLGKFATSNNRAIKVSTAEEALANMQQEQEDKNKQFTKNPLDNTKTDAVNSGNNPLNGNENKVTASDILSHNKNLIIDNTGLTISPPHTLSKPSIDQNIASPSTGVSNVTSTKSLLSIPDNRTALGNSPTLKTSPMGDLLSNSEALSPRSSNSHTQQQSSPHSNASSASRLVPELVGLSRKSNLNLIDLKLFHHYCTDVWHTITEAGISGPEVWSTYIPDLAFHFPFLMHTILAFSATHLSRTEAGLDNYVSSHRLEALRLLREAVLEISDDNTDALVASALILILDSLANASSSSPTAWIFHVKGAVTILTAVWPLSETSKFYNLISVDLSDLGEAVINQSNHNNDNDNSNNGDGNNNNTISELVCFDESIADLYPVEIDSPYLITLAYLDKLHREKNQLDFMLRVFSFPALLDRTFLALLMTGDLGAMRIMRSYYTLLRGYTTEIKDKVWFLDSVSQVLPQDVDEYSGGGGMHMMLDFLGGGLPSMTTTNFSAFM
Procedure: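 Universal 'all 10-mer' protein binding microarrays (Agilent AMADID 015681) probed with GST-tagged S. cerevisiae TFs (full-length or DBD) made by in vitro transcription/translation (PURExpress), about 100-200 nM. Bound TF was detected with fluorescent anti-GST. Each ungapped 8-mer (which stands for itself and its reverse complement) is scored by the PBM enrichment score (E-score), a modified Wilcoxon-Mann-Whitney statistic from -0.5 to +0.5, computed with the Universal PBM Analysis Suite. Scale: above 0.35 generally sequence-specific binding.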

Sequence	PBM E-score
ACGAGAAA	0.375
ACGTTCCG	0.259
CGTTTGGA	0.366
CAACGACA	0.346
CGTACGCA	0.36
CCGACAAA	0.0481
GCGACCGA	0.218
AGGAGGAT	-0.157
AGCGAACA	0.198
AACCGTTA	0.0731
ACTCGTTG	0.274
GGGGTTAC	0.0772
AGCAGCCG	-0.0197
CGCGGCAC	0.0802
GACCCTCC	0.00379
ACGCTGCA	-0.0508
ATTAACGA	0.402
ACAGCACC	-0.276
ACACGAGC	0.275
AGGCTCCA	-0.369
GAATCGCA	-0.0229
AATTCGTA	0.441
ATTCGTAG	0.325
CAGTACGG	0.27
CCCAGGTC	-0.218

Sequence	PBM E-score
ATGAGAGA	-0.0934
CGTACAGC	0.427
GCGTACGA	0.448
GACGAAAC	0.287
TCGTTCCA	0.475
AGTACAGC	-0.113
GCATTTAC	-0.0379
GATACGGC	0.32
CCTAGGAG	-0.239
ATTTTACC	0.06
GTCGTTTA	0.491
CGGATACG	0.386
ACACGAAT	0.217
CGGACCCG	0.21
TAAGGATA	0.00857
GCTCTAGA	-0.226
CATTGTCG	0.0896
GTCGCATA	0.369
CTAGGAAA	-0.209
ACCCCCCA	-0.296
ACTCGCAG	0.0817
CTTCTGGC	-0.199
AGAGCGGC	-0.228
GTAGGTCA	-0.0922
TCCAGCGA	-0.115

Sequence	PBM E-score
TGAGGTAA	-0.264
ATTTCGTA	0.444
TAACGATA	0.367
AACGGAGA	0.18
ACTAAGGA	0.1
CCCTCGTA	0.477
CTAGGGAC	-0.323
ACCGTATG	0.325
ATTCGTCC	0.0925
CCACTGCC	-0.0201
ACGATACG	0.383
CTACAGTC	-0.0606
GGAAATCC	-0.00159
TGTACAAA	-0.0698
AACGACCA	0.424
CGGCCTCC	-0.0189
ACATTCGT	0.37
AAAATACG	0.372
TAATCCTA	0.00777
TGCAAGAA	-0.0877
CCGCAACC	-0.176
ACGACGCA	0.412
GGTTCGGA	-0.1
CGGGAACG	0.456
GGTTACTA	-0.123

Sequence	PBM E-score
AGACGGCC	-0.223
CCGAGAAC	0.204
AGTAGTCG	0.238
ACTGGGTA	0.0533
ACGCATCA	0.0479
GCTCGTCA	0.0115
AGGCTCAG	-0.211
GACGTTAA	0.0928
CGTCGTCC	-0.054
CGTGTGTC	0.0878
CAGGACCG	-0.0291
CGCGTATC	0.232
ATCGTAGA	0.272
ACGTAAAA	0.243
AGCCTGGC	-0.142
CCCGTACG	0.402
GGTACCCA	-0.145
GGTCGCAC	0.228
ACTCATGC	-0.0706
CCGAGCCA	0.138
CCGAGGAA	0.0818
CGCTAAGA	0.149
CCCGTTTC	0.216
GGTACGCA	0.263
AATACGGT	0.21

Sequence	PBM E-score
TTACGCAA	0.115
CATACCAG	-0.0569
CAACTCTC	-0.11
ACCGTGCG	0.161
CAACGATG	0.207
CTGCGAAG	-0.0466
AATGGAAA	-0.198
ACTCGTTA	0.348
CTCGACCA	-0.0786
CGTATAAG	0.466
CCCCTAGC	-0.254
ATAAACTA	0.0319
AACGATGG	0.374
TAAGTGCA	0.0499
CCGAGTTA	0.0641
ACGACGGA	0.388
GAAATTGC	0.0049
CGAACGAG	0.428
TACGATCA	0.443
ACCCGTAA	0.179
CCGTACGG	0.378
AAAGGGTC	-0.109
CACCTTAC	-0.0784
GCATACGC	0.199
AGTACGCG	0.197

Sequence	PBM E-score
CGTAAACA	0.385
CTCGGTTC	0.265
AGCAATAA	-0.127
GCTCGTAA	0.451
ACAACCGC	0.111
TACGATAA	0.408
GCGAACGA	0.397
GCTTTTGA	-0.115
AGCCCTGG	-0.233
CTAAGCGC	0.0189
AACGACTT	0.336
CATAAACG	0.437
CTCGCTGA	-0.0623
ACGAGAAC	0.4
ATTTGGCC	-0.258
AGAACGAA	0.422
GGCTCGGA	0.0976
GCCTGGCA	-0.318
GAAGTGTC	-0.055
GATCCGGC	-0.0487
CTGGATGC	-0.159
GCACGATA	0.0343
CATTACCG	-0.025
GAACGATA	0.416
TCTGCTCA	-0.168

Sequence	PBM E-score
AGTGCCAA	-0.0554
GGCACAAC	-0.169
ACGAGATA	0.346
TATGATGA	0.00697
ACCATTTG	-0.0622
AGTACGTA	0.283
CAACGAGC	0.336
CGTATATC	0.439
AGATACTG	-0.0213
AATCTGTG	-0.0802
AACGATCT	0.381
CTTAACGC	-0.0209
ATTTTCCA	-0.0726
AGTATAAC	0.0917
CGCCAGTC	0.014
CCGTTAGA	0.0314
GGCTACGA	0.424
CATACCGC	-0.0365
AACCTAGC	-0.09
ATCGTTTA	0.483
CTGGGAAC	0.132
ATATACAA	0.0401
CACGACGC	0.119
ATCCTGCC	-0.0749

From the supplement of paper PMC3334620
